Results filed as inconclusive are left out. Calls of active or inactive are those of the source. The call rests on the fitted dose curve; in most records, active means well fitted activation curve with a large enough effect; inconclusive means small, poorly fitted or top-dose-only effect; inactive means no such curve, though single readings can be large or run the other way.
What follows are compounds tested against Arylsulfatase A (Homo sapiens) (UniProt P15289) (assay: qHTS screen for enhancers of Arylsulfatase A (ASA1): LOPAC Validation Assay (AID 720538)). Conditions: ASA enzyme activity, LOPAC qHTS enhancer assay; series mostly up to 57.5 µM.
Chain of Arylsulfatase A (Homo sapiens) (P15289 whole entry, looked up): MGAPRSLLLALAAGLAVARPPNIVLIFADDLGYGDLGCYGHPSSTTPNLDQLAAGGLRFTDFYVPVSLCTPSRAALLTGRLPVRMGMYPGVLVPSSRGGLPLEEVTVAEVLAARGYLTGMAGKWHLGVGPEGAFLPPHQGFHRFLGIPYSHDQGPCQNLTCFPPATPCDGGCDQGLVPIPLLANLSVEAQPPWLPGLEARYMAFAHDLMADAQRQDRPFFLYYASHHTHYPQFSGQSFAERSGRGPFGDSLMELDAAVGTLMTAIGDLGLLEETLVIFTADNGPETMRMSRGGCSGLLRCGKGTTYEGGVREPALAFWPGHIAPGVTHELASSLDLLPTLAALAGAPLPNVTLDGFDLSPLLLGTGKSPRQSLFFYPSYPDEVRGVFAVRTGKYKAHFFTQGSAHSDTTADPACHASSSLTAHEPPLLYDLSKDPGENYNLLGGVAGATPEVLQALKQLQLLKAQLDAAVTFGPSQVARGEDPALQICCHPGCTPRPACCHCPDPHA
Description: Lysosomal storage diseases (LSDs) are caused by genetic mutations in genes encoding proteins important for normal lysosomal function. In affected patients, symptoms are usually not manifested unless the mutations result in more than 90% reduction of enzymatic activity of a specific lysosomal enzyme. […] Small molecules could function as enzyme enhancement agents by binding to and stabilizing mutant misfolded proteins in the endoplasmic reticulum (ER), allowing them to evade the ER associated degradation (ERAD), and eventually reach the lysosome. Moreover, small molecules is hypothesized to be able to enhance the residual activity of deficient lysosomal enzyme by either interacting directly with the mutant enzyme or indirectly by acting in different cellular pathways; resulting to increased levels of the mutant and partially functional protein in the lysosomal compartment.
A cell based assay in 1536 well plate format was developed to evaluate activity of the lysosomal sulfatase ASA1 enzyme. ASA1 is deficient in metachromatic leukodystrophy (MLD), an LSD characterized by progressive neurodegeneration for which specific treatment is not available. Compounds that are active may therefore have some therapeutic application for this disease. This assay was used to validate the ASA1 qHTS using the Sigma LOPAC library. In this assay increase in signal = enhanced ASA1 activity. Activation is the desired outcome for this assay.
NIH Chemical Genomics Center [NCGC]
NIH Molecular Libraries Probe Centers Network [MLPCN]
Assay Submitter (PI): Gustavo Maegawa, Johns Hopkins University School of Medicine
[2] Gieselmann V, et al. Acta Paediatr Suppl. 2008; 97: 15-21
Four microliter (~8,000 cells/well) of SV40-transformed skin fibroblasts from an MLD patient (ASA-I179S) were seeded into a 1,536 solid white plate. Cells were left to adhere for 6 hrs, followed by addition of 23 nL of compounds. Cells were incubated with compounds for 48h at 37 degree C and 5% CO2. Four microliter of 1 mM pNCS substrate/lysis buffer (0.5mM pNCS final concentration) was added and incubated for 14h at room temperature. To stop the reaction, […] of 5 N of NaOH (1N NaOH final concentration) was then added and fluorescence was measured using the ViewLux plate reader (Ex=525 nm; Em=598 nm).

| Compound | outcome |
| --- | --- |
| O=C(O)c1cc2cc(Cc3cccnc3)ccc2o1 | inactive |
| CC(C)C[C@H]1C(=O)N2CCC[C@H]2[C@]2(O)O[C@](NC(=O)[C@@H]3C=C4c5cccc6[nH]c(Br)c(c56)C[C@H]4N(C)C3)(C(C)C)C(=O)N12 | inactive |
| COC(=O)[C@H]1[C@H]2C[C@H]3c4[nH]c5ccccc5c4CCN3C[C@H]2CC[C@@H]1O | inactive |
| CN1C2CCC1CC(OC(=O)c1c[nH]c3ccccc13)C2 (stereo not given) | inactive |
| N[C@@H](Cc1cnc[nH]1)C(=O)O | inactive |
| Oc1ccc(O)cc1 | inactive |
| CCCC1O[C@@H]2C[C@H]3[C@@H]4CCC5=CC(=O)C=C[C@]5(C)[C@H]4[C@@H](O)C[C@]3(C)[C@]2(C(=O)CO)O1 (stereo not given in full) | inactive |
| CNCCC=C1c2ccccc2CCc2ccccc21 | inactive |
| CCCn1c(=O)[nH]c(=O)c2[nH]cnc21 | inactive; inhibitor; fitted 0.151 uM |
| Nc1cc(Cl)c(NC2=NCCN2)c(Cl)c1 | inactive |
| COc1cc(NS(C)(=O)=O)ccc1Nc1c2ccccc2nc2ccccc12 | inactive |
| O=C1CCC(c2ccc(-n3ccnc3)cc2)=NN1 | inactive |
| COc1cc2c(cc1O)CC[C@@H]1[C@@H]2CC[C@]2(C)[C@@H](O)CC[C@@H]12 | inactive |
| N[C@H](CO)C(=O)O | inactive |
| CNCCC(Oc1ccccc1C)c1ccccc1 (stereo not given) | inactive |
| CC[C@H](C)C(=O)O[C@H]1CCC=C2C=C[C@H](C)[C@H](CC[C@@H]3C[C@@H](O)CC(=O)O3)[C@H]21 | inactive |
| C[C@@H]1C(=O)NC2=Nc3cccc(Cl)c3CN21 | inactive |
| CC(CCc1ccccc1)NCC(O)c1ccc(O)c(C(N)=O)c1 (stereo not given) | inactive |
| CC1(C)CCC(NC(=O)[C@@H](N)CCC(=O)O)CC1 | inactive |
| C[N+]1(CCCCC[N+]2(C)CCCC2)CCCC1 | inactive |
